The campaign covered roughly 52,000 sequences. About 210 (0.4%) were called active.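 How the source made its calls: active means gene whose silencing raises cell survival under the drug, median off-target-corrected z-score across its silencing RNAs 2 or more; inactive means the rest.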 This excerpt belongs to a sample that is enriched for actives.

The nature of the experiment: Resistance to Poly (ADP-Ribose) Polymerase inhibitor: Gene Identification via Genome-wide siRNA Screen. The note with it: mouse BRCA2 R2336H ES cells, olaparib, CellTiter-Glo viability; hits give high values. The method in brief: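 Mouse BRCA2 R2336H ES cells were reverse-transfected with siRNA (20 nM final), treated at 48 h with 500 nM olaparib, and read by CellTiter-Glo after 72 h. Scores: MAD-based z per siRNA, median per gene, seed off-target correction.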
With “GGAAAAGAUACGGAAGAUUTT against Acpp”, the z-score was 0.216 (active).

“CACUCAGCUCAAUGACCUGTT against Ifna14”: the z-score was -0.514 (inactive).

CCUGGUAACAGUCAUAAAUTT against Lhfpl2: the z-score was -0.196 (inactive).

Turning to GCACUAGUUCUCAAUUUAATT against Antxr1, the z-score was 0.317 (inactive).

With “CUCUCGAACAAUCAACCACTT against Olfr315”, the z-score is -0.314 (inactive).

In the case of CCUAUGAAGCUCCAUUAUGTT against Madcam1, the z-score was 0.762 (inactive).

Turning to GGCAUUUGAAGAUGUUUCUTT against Hmgb3, the z-score was 1.56 (active).

Regarding “CCAUGGAGAAUCAUGACAGTT against Slfn1”, the z-score was 0.281 (inactive).

On to CGGCAGUGUUAAAACAUGATT against Fgfr2, for which the z-score is 0.114 (inactive).

With “GGAAUGUAUCCAGGACUUCTT against Brd4”, the z-score was -1.95 (inactive).

As for CCAUGACAUUUCCUAAGUUTT against B130022O04Rik, the z-score is -2.2 (inactive).

Regarding GGAGAUUGAUGAGCAUGCCTT against Rab40b, the z-score is 0.456 (inactive).

Take “GCUAUCAACAAUCUUCGAATT against Azi1”: the z-score is 0.37 (inactive).

As to CCCUGUACACACCUAAAAATT against D10Ertd438e, the z-score was 1.39 (inactive).

Turning to “GGUUUUCUUAAAAUAGGAGTT against Tat”, the z-score is 3.69 (active).

As for GGACCAGCACCAUUUCCUATT against Tce4, the z-score is -0.603 (inactive).

On to GGUAGCUAUCAAGGUCAUCTT against Hunk, for which the z-score was -0.704 (inactive).

With GCGAUUCAAACUUAUUCGATT against Pcdhb15, the z-score is 0.749 (inactive).

Take CCCUAAGUUCUCGUUUCUGTT against Cherp: the z-score was 1.57 (inactive).

With GGCAUUGUGAAGCUGAAACTT against Ptpn9, the z-score was 1.93 (active).

For the sequence “CCUCCGUUUGAUGACUCAATT against Tcte3”, the z-score is 0.671 (inactive).

For the sequence GGUGGGAAUGGGAAUCAGUTT against Akr1e1, the z-score is 1.57 (inactive).

For “GCUACGAGAGGUCAUUUCCTT against Chrnb1”, the z-score is 2.48 (active).

Regarding CCGAAUGGAAUACCAAAUUTT against Cst8, the z-score was -0.186 (inactive).

Take CCGUAUCCGGCAUUGGAUUTT against Mrps16: the z-score was 0.345 (inactive).

Turning to “GGAGACAGAAUGCACAUUUTT against Tff3”, the z-score is -1.75 (inactive).

Take GCCUACAGAGUCUUAGUUATT against 2400003B06Rik: the z-score is 0.0277 (inactive).

Take CCAGAUUGGUGAUGGUAGUTT against LOC432637: the z-score was 0.502 (inactive).

On to GGUUGCAUCACAGCGUAUATT against Plekhe1, for which the z-score is 0.0124 (inactive).

In the case of “GGUUGCACUUUUUCAUAGUTT against Bcl2l2”, the z-score was 2.83 (active).

As for GGAAAUGUGACCACAAAGATT against Tas2r120, the z-score was -0.347 (inactive).

For the sequence GGCCCAUUUUGGUGUGCAUTT against Hyal3, the z-score is -0.6 (inactive).

As for GCUACAAUAUGACAAGUGUTT against Adamts5, the z-score is 2.82 (active).

Regarding “GAUUCCACGCCAAUUCAUCTT against Ccl3”, the z-score is -1.53 (inactive).

GGGUCCCUAAGCAUGUUCCTT against Slfn10: the z-score was 1.48 (inactive).

With “GCAAGAUUCAGAGUGCAGCTT against 4932441K18”, the z-score was -0.922 (inactive).

As to CCAUCAAGAGGUAUAAUCUTT against A930017E24Rik, the z-score is -2.24 (inactive).

As to CCUUAGUUAGAAAUGUUGATT against Xkh, the z-score was 0.357 (inactive).

On to GGGAAAUGUGUGUUAUCUGTT against Rnf126, for which the z-score was 1.17 (inactive).

Regarding GGGUUAUGUCUGUGGAGCUTT against Bcl2l2, the z-score was 1.54 (active).

With GCACGAAGAACCACACAAGTT against 5830484A20Rik, the z-score is -0.63 (inactive).

As for GGUGAUAGUCCACGAGGUUTT against Mbc2, the z-score was -1.31 (inactive).

As for GCAAGUGGUAAUGGUGACCTT against Tex15, the z-score is -0.249 (inactive).

With “GGCUUUGAUUGAACAUGAGTT against Lypla2”, the z-score was 0.783 (inactive).

As for GGCAGUAGUGUUAACGGUGTT against Chrnb2, the z-score was 2.38 (active).

Consider GCUUGUGAAAAAUUAUGAGTT against Ipo7, for which the z-score is -1 (inactive).

As to “GAAAUCAUCCUGCCCAAAGTT against Vax1”, the z-score is 0.607 (inactive).

Take GGUGAAAUAGCUAAAUCAUTT against Usp15: the z-score is -0.572 (active).

For the sequence “GGCACACGGUUUUCAUUAATT against Pcdhb5”, the z-score was -0.354 (inactive).

Take “UGAAGUCUAAUCAGAGCACTT against Olfr50”: the z-score was -2.01 (inactive).

As to “GCAUCUCACUCGUAAAGGUTT against 4732406D01Rik”, the z-score is -0.389 (inactive).

GGAAUCCAUGCAGAAAUAATT against Pcdhga6: the z-score was 1.54 (inactive).

“GCAAGUAUACACCUCUCAATT against Slc6a12”: the z-score was 2.24 (active).

Consider CCUUGGGACUGACUGUAAGTT against A230072I16Rik, for which the z-score was 2.25 (inactive).

On to “GGAGAUGCCCAAUGUUUUCTT against Ehd1”, for which the z-score is -0.27 (inactive).

As to CGGUAUCUCAACUUUUACATT against Stra8, the z-score was 0.301 (inactive).

As for CGAUGACAUCAGGAUUGUUTT against Gpr128, the z-score is 1.23 (active).

Regarding “GGUUUUUUACACAACAUGCTT against 1110067D22Rik”, the z-score is 0.0564 (inactive).

CCUAUGCUAUGUAGUUUAATT against Adam21: the z-score was 0.555 (active).

For GCAUCCUACGCAUUAAAUCTT against Olfr146, the z-score was -0.12 (inactive).

GCGACAACGAUUUUGAAAUTT against Rsu1: the z-score was 0.756 (inactive).

With “GGCACCUAAAUUCUUGAAUTT against Hspb6”, the z-score is -0.361 (inactive).

For the sequence GGUUAUUAAGAGCACUUUCTT against Catsper3, the z-score was -0.553 (inactive).

On to GUCACUUGGCUUCCAUUGATT against Olfr510, for which the z-score is 1.19 (active).

For “GGGACACACGGUAUACAUCTT against Pfkl”, the z-score is 0.358 (inactive).

In the case of GCUACUAUAUGCGUUUCUUTT against Fads2, the z-score was 1.88 (inactive).

Values taken from PubChem BioAssay AID1347423 (Functional Genomics Laboratory (NCATS/FGL), 2020).
